High-throughput results from PubChem.
A selection: hits, their analogues and other compounds. The true share with any hit is near 1.7%.
Imprint erasure: genomic imprint erasure induction | mouse ES Peg3-LacZ reporter, beta-gal luminescence, 40 h | Potency, µM (highest dose often 60.7 µM), actives largely listed as activators | actives 0.02% (n = 110,000)
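Gelatin-coated wells received 300 freshly trypsinized female ES cells with a Peg3LacZ-Neo reporter on the maternal allele, then incubated 40 hours at 37C. BetaGlo was added for 5 minutes at room temperature before a single luminescence read.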
IkB sig inh: IkB pathway inhibition in ABC-DLBCL cells. ABC-DLBCL IkBa-CBG/CBR dual luciferase ratio, 4 h; response scale: scaled: untreated 0%, proteasome inhibitor 100%. Potency, µM (highest dose often 57.1 µM). actives 0.04% (n = 110,000). AID 445; active = well fitted curve in the direction sought with a large enough effect in the signal ratio, not every such curve was filed as active; inconclusive = small, poorly fitted or top-dose-only effect, or a change in a side signal; the % refers to the signal ratio;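 note: the direction sought is a rising ratio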
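Curves were fitted separately to fusion (green), unfused (red) and ratio luminescence, then classed by r2, magnitude and activity. Cells: OCI-Ly3, 4 h compound plus doxycycline at 37C; 10 uM MG-132 defined full response.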
p53ts 39C tox: p53ts cell cytotoxicity, nonpermissive temperature | H1299-p53A138V viability at 39C, ATP luminescence, 24 h | Potency, µM (top dose mostly 46.1 µM), most hits filed as cytotoxic | actives 1.5% (n = 130,000) | AID 902; note: nearly all actives have a fitted effect of over 55% in size
p53ts 32C kill: cytotoxicity in p53ts cells at permissive temperature | actives 0.93% (n = 130,000) | H1299-p53A138V at 32C, ATP luminescence viability, 24 h | Potency, µM (titrated, usually from 46.1 µM), hits mostly cytotoxic; note: nearly all actives have a fitted effect of over 55% in size
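ATP-content luminescence (ATPlite) read-out after 24 h compound exposure at 32C in H1299-p53A138V cells (600/well). Tested up to 46 uM. Normalized to DMSO (0%) and 100 uM tamoxifen (100% killing); Hill-fit AC50.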
Of the large screens only hits and unclear results are named; the others gave an inactive call; ! = a repeat was not active. Unless noted, calls come from the whole dose curve; as a rule, active = well fitted curve in the direction sought with a large enough effect; inconclusive = small, poorly fitted or top-dose-only effect, or another doubt; inactive = no such curve, though single readings can be large; an effect the other way counts as inactive or inconclusive.

COc1ccc(NC(=O)c2c(C)oc3ccc(O)c(CN4CCCCCC4)c23)cc1Cl	IkB sig inh inconclusive, p53ts 39C tox 12.6µM
CN(C)c1ccc(-c2cc(NCc3cccnc3)ncn2)cc1	p53ts 39C tox 7.94µM, p53ts 32C kill inconclusive
Cc1ccc(C(=O)Nc2ccc(C(=O)OCc3cc(=O)n4ccsc4n3)cc2)cc1	none
CN1CCc2cccc3c2[C@@H]1Cc1ccc(O)c(O)c1-3	p53ts 39C tox 10µM!, p53ts 32C kill 32µM!
Cc1ccc2c(c1[N+](=O)[O-])C(=O)c1ccccc1C2=O	none
CCc1nnc2n1N(C(C)=O)C(c1ccc(C(C)(C)C)cc1)=C(C(C)=O)S2	IkB sig inh inconclusive, p53ts 39C tox 13µM
O=C(/C=C/Nc1ccccc1Br)c1ccccn1	IkB sig inh inconclusive, p53ts 39C tox 1.26µM, p53ts 32C kill 0.794µM
O=C(CC(Nc1ccc(Cl)cc1)C(=O)O)c1ccccc1 (configuration not stated)	p53ts 39C tox inconclusive, p53ts 32C kill 25.1µM (no result: Imprint erasure, IkB sig inh)
COC(=O)C1C(O)CC[C@H]2CN3CCc4c([nH]c5ccccc45)C3C[C@H]12 (some centres not stated)	none (no result: IkB sig inh)
CS(=O)(=O)c1ccc2nc(NC(=O)c3cccs3)sc2c1	IkB sig inh inconclusive, p53ts 39C tox 2.51µM, p53ts 32C kill 2.51µM
COc1cc(C(=O)Nc2ccc(OCc3cc(=O)n4cccc(C)c4n3)cc2)cc(OC)c1OC	p53ts 39C tox 32µM, p53ts 32C kill inconclusive
COc1ccc(CNS(=O)(=O)c2cc(C(=O)Nc3cc(Cl)cc(Cl)c3)ccc2F)cc1	IkB sig inh inconclusive, p53ts 39C tox inconclusive
CC1CCCN(C(=O)CSc2c3c(nc4cc(Cl)ccc24)CCCC3)C1 (configuration not stated)	p53ts 39C tox inconclusive, p53ts 32C kill 25µM
CC(C)(C)c1ccc(C(=O)Nc2ccc(C(=O)OCc3cc(=O)n4ccsc4n3)cc2)cc1	IkB sig inh inconclusive, p53ts 39C tox 15.8µM, p53ts 32C kill 15.8µM
O=C(/C=C\Nc1ccccn1)c1ccccc1	IkB sig inh inconclusive, p53ts 39C tox inconclusive, p53ts 32C kill 10µM
COc1cc(NC(=O)c2cc(-c3ccc(Cl)c(Cl)c3)on2)cc(OC)c1OC	p53ts 39C tox 20µM
COc1ccccc1OCCCCn1c(C2CC(=O)N(c3ccccc3Cl)C2)nc2ccccc21 (configuration not stated)	IkB sig inh inconclusive, p53ts 39C tox 20µM, p53ts 32C kill inconclusive
CCOc1ccc2nc(-c3ccccc3)[nH]c2c1	IkB sig inh inconclusive, p53ts 39C tox 5.01µM, p53ts 32C kill 6.31µM
O=C(O)c1ccc(Cl)c(S(=O)(=O)Nc2ccccc2)c1	none (no result: Imprint erasure, IkB sig inh)
CC(=O)c1ccc(S(=O)(=O)Nc2cccc(-c3ccc(N4CCCCCC4)nn3)c2)cc1	p53ts 39C tox 6.3µM, p53ts 32C kill inconclusive
CCc1ccc(NC(=O)Cn2c(=O)n(-c3ccccc3)c(=O)c3ccc(C(=O)NCc4ccc5c(c4)OCO5)cc32)cc1	p53ts 39C tox 16µM
CCOc1ccc(N2C(=O)c3[nH]nc(-c4ccc(OC)cc4)c3C2c2cccs2)cc1 (configuration not stated)	IkB sig inh inconclusive
Cc1ccc(-c2nc3ccccc3[nH]2)cc1NC(=O)COc1ccccc1[N+](=O)[O-]	IkB sig inh inconclusive, p53ts 39C tox 7.9µM, p53ts 32C kill 16µM
Nc1cccc(-c2nc3ccccc3[nH]2)c1	p53ts 39C tox inconclusive, p53ts 32C kill inconclusive
COc1cccc(Cn2c(=O)cnc3cnc(OC)nc32)c1	none
O=C(OC1Cc2c(O)cc(O)cc2OC1c1cc(O)c(O)c(O)c1)c1cc(O)c(O)c(O)c1 (configuration not stated)	none (no result: IkB sig inh)
Cc1nn(Cc2ccc(Cl)cc2Cl)c(C)c1NC(=O)CCl	p53ts 39C tox 5.62µM, p53ts 32C kill 17.8µM (no result: Imprint erasure, IkB sig inh)
O=C(O)c1ccc2nc(-c3cc4cccc(O)c4oc3=O)[nH]c2c1	IkB sig inh inconclusive, p53ts 39C tox inconclusive, p53ts 32C kill 10µM
O=C(c1ccc(Cc2nc3ccccc3[nH]2)cc1)N1CCCCC1	none (no result: Imprint erasure, IkB sig inh)
COc1ccc(-c2coc3ccc(O[C@@H]4O[C@@H](COC(C)=O)[C@@H](OC(C)=O)[C@@H](OC(C)=O)[C@H]4OC(C)=O)cc3c2=O)cc1	none (no result: Imprint erasure, p53ts 39C tox, p53ts 32C kill)
CCCN1C[C@@H](CSC)C[C@H]2c3cccc4[nH]cc(c34)C[C@@H]21	none (no result: Imprint erasure)
O=C(O)c1cc(S(=O)(=O)Nc2ccc(O)cc2)ccc1Cl	none (no result: Imprint erasure, IkB sig inh)
C[C@@](N)(Cc1ccc(O)c(O)c1)C(=O)O	none
COc1ccc2nc(-c3ccccc3)[nH]c2c1	IkB sig inh inconclusive, p53ts 39C tox 12.6µM, p53ts 32C kill 10µM
O=C1C2C3C=CC(C2C(=O)N1CN1CCOCC1)C1C2C(=O)N(CN4CCOCC4)C(=O)C2C31 (configuration not stated)	none
CCc1ccc(-n2nc(CO)c(C(=O)NC)n2)cc1	p53ts 39C tox 15.8µM, p53ts 32C kill inconclusive
O=C(Nc1nc2c(s1)CCCC2)c1cccs1	IkB sig inh inconclusive, p53ts 39C tox 10µM, p53ts 32C kill 10µM (no result: Imprint erasure)
Cc1ccc(-c2nc(CS(=O)CC(=O)N3CCN(c4cccc(Cl)c4)CC3)c(C)o2)cc1 (configuration not stated)	p53ts 39C tox 13µM
CC1=CC(=O)c2ccccc2C1=O	IkB sig inh inconclusive, p53ts 39C tox inconclusive, p53ts 32C kill 25.1µM
CCOC(=O)C1CCN(C(=O)c2cc3ccc4cccnc4c3[nH]2)CC1	IkB sig inh inconclusive
COc1ccc(-c2cc(C(F)(F)F)nc(S(=O)(=O)CCC(=O)N3CCOCC3)n2)cc1	p53ts 39C tox inconclusive, p53ts 32C kill 5µM
COc1ccc(C)cc1NS(=O)(=O)c1cccc2cccnc12	none
CC(C)(C)c1onc(OCP(=O)(O)O)c1C[C@@H](N)C(=O)O	none (no result: Imprint erasure)
Cc1cc(C)cc(NC(=O)Cn2cc(C(=O)C3CCCCC3)c3ccccc32)c1	p53ts 39C tox 10µM, p53ts 32C kill inconclusive
CCOc1ccc(NC(=O)c2ccc(N)cc2)cc1	IkB sig inh inconclusive, p53ts 39C tox 12.6µM, p53ts 32C kill 12.6µM
Cc1ccc(Cl)cc1N1CCN(CCCNC(=O)c2ccc3nc(N4CCCCC4)sc3c2)CC1	IkB sig inh inconclusive
Cc1cc(C)c(S(=O)(=O)Nc2ccc(-c3ccc(N4CCCCC4)nn3)cc2)c(C)c1	IkB sig inh inconclusive, p53ts 39C tox 7.9µM, p53ts 32C kill inconclusive
N#Cc1cccc(-c2nc(NCCN3CCOCC3)c3ccccc3n2)c1	Imprint erasure inconclusive
N[C@@H](CSS(=O)(=O)O)C(=O)O	none
O=C(O)c1cc(/C=N\O)ccc1OCc1ccccc1	IkB sig inh inconclusive
COc1ccc(OC)c(S(=O)(=O)n2ccnc2)c1	none
Cc1ccc2[nH]cc(C(c3ccccc3)c3cccs3)c2c1 (configuration not stated)	IkB sig inh inconclusive, p53ts 39C tox inconclusive, p53ts 32C kill inconclusive
Cc1ccc(-n2nc3ccc(N)cc3n2)cc1	p53ts 39C tox 7.94µM, p53ts 32C kill 7.94µM
COc1ccc(/C=C/C(=O)c2cccs2)cc1OC	p53ts 39C tox 16µM, p53ts 32C kill 13µM (no result: IkB sig inh)
O=C(NC(=S)N(CCc1ccccc1)CCc1ccccc1)c1ccco1	p53ts 39C tox 11.2µM (no result: Imprint erasure, IkB sig inh)
